Source: PubChem BioAssay AID1566 (Sanford-Burnham Center for Chemical Genomics, 2009)
In all, about 290,000 compounds went through this assay and about 1,800 (0.62%) were called active. The full list was thinned out, with actives kept by preference. Unmarked numbers belong to inactive results. No stated cut-off is given here; in the data, active means inhibition above about 50%; inactive means the rest.

Test: NOD2 signaling inhibitors, cell-based, luminescence, uHTS, HEK293 (AID 1566)
Settings: HEK293 NOD2/NF-kB luciferase reporter, at 4 µM, stronger effect = higher value
S=C(Nc1cc(Cl)ccc1Cl)Nn1cnnc1 gave an inhibition of 16.1%. Work on CC(=O)Nc1nc(C)c(C(C)=O)s1 yielded an inhibition of -12.2%. COCCn1c(C)cc(C(=O)COC(=O)c2ccc(Br)o2)c1C showed an inhibition of 4.7%. COc1cccc(CNC(=O)C2CCC(=O)N(C3CC3)C2)c1OC (centres undefined) showed an inhibition of -2.5%. With S=C(NCc1ccccc1)NN1CCOCC1 the inhibition was 1.7%. For Cc1ccc2nc(-c3ccc(O)c(O)c3)cn2c1, the inhibition was -51.7%. In the case of COc1ccc(-c2oc3cccnc3c2-c2ccc(OC)nc2)cc1, the inhibition was -2.2%. Work on COc1ccc(OC(=O)Nc2ccccc2)cc1 yielded an inhibition of -3.6%. CCCSc1nnc(-c2c[nH]c3ccccc23)n1CC showed an inhibition of -33.8%. For O=S(=O)(Nc1cccc(S(=O)(=O)N2CCCCCC2)c1)c1ccccc1, the inhibition was 16.1%. O=C(O)c1cccc(CN2C(=O)S/C(=C/c3ccccc3[N+](=O)[O-])C2=O)c1 gave an inhibition of 19.8%. In the case of Cc1ccc2cccc(OCC(=O)c3cc(C)n(Cc4ccco4)c3C)c2n1, the inhibition was -10.4%. For COc1ccccc1NC(=O)c1cc2n(n1)C(C(F)(F)F)CC(c1ccc3c(c1)OCO3)N2 (centres undefined), the inhibition was 35.9%. CC1(C)c2ccccc2N2CCC(=O)NC21/C=C/c1ccco1 (centres undefined) showed an inhibition of 3.8%. For O=C(O)CN1C(=O)C2C3CC(C2C1=O)C1C(c2ccc(Cl)cc2)c2sc(=O)[nH]c2SC31 (centres undefined), the inhibition was 3.8%. For C/C(Cn1nnc([N+](=O)[O-])n1)=N\NC(=O)c1ccc(O)cc1, the inhibition was 37.7%. CC(=O)Oc1cccc(N2C(=O)C3CC=CCC3C2=O)c1 (centres undefined) showed an inhibition of 2.7%. For CC(NCCS(=O)(=O)c1ccc(Cl)cc1)c1cccc(Cl)c1 (centres undefined), the inhibition was 54.1% (active). With CC1CCCC(NCC(O)COC(c2ccc(F)cc2)c2ccc(F)cc2)C1C (centres undefined) the inhibition was 0.7%. Cc1onc(-c2c(Cl)cccc2Cl)c1C(=O)NC(=S)N1CCOCC1 showed an inhibition of 11.9%. With O=S(=O)(Nc1nc2ccccc2nc1Nc1ccc2c(c1)OCO2)c1ccccc1 the inhibition was 26%. With Cc1ccccc1N/N=C/c1sc(=O)n(Cc2cccc(C(=O)O)c2)c1Cl the inhibition was 51.6% (active). In the case of O=C(N/N=C/c1cccc(O)c1)C(=O)N1CCCCCC1, the inhibition was 8.2%. With Cc1ccc(-c2cc(C(F)F)nc(N3CCOCC3)n2)cc1 the inhibition was 15.5%. With CC(c1cccnc1)N(C(=O)Nc1ccccc1)C1CCCCC1 (centres undefined) the inhibition was -11.5%. With Cc1cc2ncc(C(=O)Nc3ccsc3C(=O)O)c(C)n2n1 the inhibition was 20.1%. Work on COc1ccc(/C=N/n2c(C)nc3ccccc3c2=O)cc1 yielded an inhibition of -11.4%. Cc1ccc[n+](C(C)C(=O)c2ccc(-c3ccccc3)cc2)c1 (centres undefined) showed an inhibition of 23.2%. Cc1ccc(CC(=O)Nc2ccc(C(=O)N3CCCCC3)cc2)cc1 gave an inhibition of 0.3%. Compound Cc1ccc(NC(=O)C(C)Sc2n[nH]c(CNc3ccccc3)n2)cc1 (centres undefined) has an inhibition of 3.6%. For O=C(Nc1ccc(N2CCOCC2)cc1)c1cnsn1, the inhibition was 52.4% (active). With CC(C)(C)c1ccc(-n2ncc3c2CCCC3NC(=O)CCN2CCCCC2=O)cc1 (centres undefined) the inhibition was 17.1%. Compound CS(=O)(=O)Nc1ccccc1C(=O)NCCSCc1ccccc1 has an inhibition of -4.8%. Work on COc1ccccc1CNC(=O)N1CCN(c2ccccc2Cl)CC1 yielded an inhibition of 4%. CCOC(=O)CSc1nc(C)c2ccccc2n1 showed an inhibition of 3.1%. With CC1=C(C)C(=O)C(N2CCOCC2)=CC1=O the inhibition was 12.8%. Cn1c(=O)[nH]c(=O)c2c1nc(NCc1ccccc1)n2Cc1ccc(F)cc1 showed an inhibition of 16%. In the case of C(=N\Nc1ccc2ccccc2n1)/c1ccc2c(c1)OCCO2, the inhibition was 67.8% (active). For CCCCCC(C)NC(=O)c1ccoc1C (centres undefined), the inhibition was 12.6%. CCCCc1oc2ccccc2c1C(=O)c1cc(I)c(OCCN(CC)CC)c(I)c1 showed an inhibition of 14.9%. In the case of COc1ccc(N/C(N)=N/c2nc(CSc3nnc(C)s3)cc(=O)[nH]2)cc1, the inhibition was -37.9%. O=C(N/N=C/c1ccc([N+](=O)[O-])o1)c1cc2c(ccc3ccccc32)o1 showed an inhibition of 12.1%. Work on CCOC(=O)c1c(C)[nH]c(C)c1C(=O)CSc1nc2ccccc2c(=O)n1-c1ccc(F)cc1 yielded an inhibition of -3.4%. CN1CCN(CC(=O)Nc2ccccc2Oc2ccccc2)CC1 gave an inhibition of 15.7%. c1cc[n+](CCCC[n+]2ccccc2)cc1 gave an inhibition of 7.6%. Cc1ccc(S(=O)(=O)NCCNC(=O)c2ccccc2)cc1 showed an inhibition of -8%. For CC(C)(C)c1ccc(C(=O)Nc2ccc(NC(=O)C(=O)O)cc2)o1, the inhibition was 9.4%. Work on CCOC(=O)C(=CNc1ccc(NC2=NCC(C)(C)S2)cc1)C(=O)OCC yielded an inhibition of 34.9%. Cc1cccc(NC(=O)CCSc2ccccc2)c1C gave an inhibition of -32.5%. In the case of COc1ccc2oc(=O)c(C(C)=O)cc2c1, the inhibition was 19.5%. With CCOC(=O)c1[nH]c2ccc(OCC)cc2c1NC(=O)CN1CCC2(CC1)OCCO2 the inhibition was -2.2%. With O=C(/C=C/c1ccccc1)NC(=S)Nc1ccccc1O the inhibition was 0.9%. With CC1(C)CC1C(=O)Nc1ccc([N+](=O)[O-])cc1Br (centres undefined) the inhibition was 9.5%. COc1ccc(-c2nc3c(c(SCC(=O)N4CCOCC4)n2)Cc2c(CO)cnc(C)c2O3)cc1 showed an inhibition of 32%. Cc1cc[n+](C(C)C(=O)c2ccc(-c3ccccc3)cc2)cc1 (centres undefined) gave an inhibition of 22.5%. Work on CCOC(=O)CNC(=O)CSc1ccc2nnc(-c3ccc(F)cc3)n2n1 yielded an inhibition of 8.4%. CCCC(=O)N(CCN1CCOCC1)c1nc2c(C)ccc(C)c2s1 showed an inhibition of 10.7%. Compound CCOCC(=O)Nc1ccccc1C(=O)O has an inhibition of 5.3%. Work on NC(=O)C1CCN(C(=O)C2CCC(=O)N(C3CCCCCC3)C2)CC1 (centres undefined) yielded an inhibition of -3.9%.
